# Data published in PubChem BioAssay (EPA / NIEHS).
# Results filed as inconclusive are left out. Active and inactive are the calls of the source. The calls were made as follows: active = hit-call score of the fitted dose curve at least 0.9, where 1 is the maximum; inconclusive = response in the unintended direction; inactive = score below 0.9.
# Columns and labels:
# [1] = target: rat Thyrotropin Releasing Hormone Receptor (TRH), Trhr (gene 25570) (UniProt Q01717); test: NVS_GPCR_rTRH: NovaScreen (NVS) G Protein-Coupled Receptor Assay for rat Thyrotropin Releasing Hormone Receptor (TRH) (AID 2283329);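 also: hit means lower bound tracer signal versus DMSO baseline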
# Chain of rat Thyrotropin Releasing Hormone Receptor (TRH), Trhr (gene 25570) (Q01717 whole entry, looked up): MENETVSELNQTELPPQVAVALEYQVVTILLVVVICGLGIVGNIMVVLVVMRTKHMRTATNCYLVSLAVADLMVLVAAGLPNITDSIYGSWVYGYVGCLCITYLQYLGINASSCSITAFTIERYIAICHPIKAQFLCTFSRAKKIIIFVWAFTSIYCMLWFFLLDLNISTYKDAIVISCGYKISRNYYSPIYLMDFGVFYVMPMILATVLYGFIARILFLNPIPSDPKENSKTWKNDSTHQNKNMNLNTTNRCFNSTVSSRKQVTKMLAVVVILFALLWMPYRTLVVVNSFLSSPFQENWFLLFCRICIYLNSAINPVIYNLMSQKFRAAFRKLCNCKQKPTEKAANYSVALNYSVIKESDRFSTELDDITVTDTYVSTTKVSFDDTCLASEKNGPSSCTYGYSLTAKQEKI
# Summary of the method: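 Rat forebrain membrane prep, radioligand displacement, filter scintillation readout at 4 h. Single conc 25 uM, duplicate; actives retested as concentration series. DMSO = negative control/baseline.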
# [2] = target: Estrogen receptor beta (Homo sapiens) (UniProt Q92731); test: OT_ER_ERbERb_0480: Odyssey Thera (OT) 8-hour HEK293T Protein-Complementation Assay for Estrogen Receptor-beta/-beta Homodimer (AID 2283357);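 also: active means signal gain over DMSO baseline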
# Chain of Estrogen receptor beta (Homo sapiens) (Q92731 whole entry, looked up, the tested form may be a part): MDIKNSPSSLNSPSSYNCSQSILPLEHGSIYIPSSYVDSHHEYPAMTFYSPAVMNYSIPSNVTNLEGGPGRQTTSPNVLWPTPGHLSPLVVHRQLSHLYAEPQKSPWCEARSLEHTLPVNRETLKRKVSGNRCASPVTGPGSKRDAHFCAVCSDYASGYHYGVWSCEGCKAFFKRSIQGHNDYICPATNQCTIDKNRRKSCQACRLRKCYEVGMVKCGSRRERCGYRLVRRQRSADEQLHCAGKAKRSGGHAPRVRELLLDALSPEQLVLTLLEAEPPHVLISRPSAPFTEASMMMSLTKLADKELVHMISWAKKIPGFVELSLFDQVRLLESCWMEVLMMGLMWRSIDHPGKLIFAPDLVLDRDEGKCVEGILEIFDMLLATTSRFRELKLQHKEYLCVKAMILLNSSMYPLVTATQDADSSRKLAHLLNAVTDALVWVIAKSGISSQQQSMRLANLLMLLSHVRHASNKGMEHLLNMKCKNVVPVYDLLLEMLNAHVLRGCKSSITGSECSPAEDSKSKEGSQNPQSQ
# Summary of the method: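 Fluorescence intensity, nuclear for agonists and nuclear plus cytoplasmic for antagonists, was quantified by laser scanning cytometry versus vehicle after 8 h treatment. The cells were HEK293T stably carrying ER beta LBD fragment-complementation partners.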
# [3] = target: human Peroxisome Proliferator-activated Receptor alpha (PPARa), PPARA (gene 5465) (UniProt Q07869); test: NVS_NR_hPPARa: NovaScreen (NVS) Nuclear Receptor Binding Assay for human Peroxisome Proliferator-activated Receptor alpha (PPARa) (AID 2283359);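 also: activity means loss of TR-FRET signal versus DMSO baseline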
# Chain of human Peroxisome Proliferator-activated Receptor alpha (PPARa), PPARA (gene 5465) (Q07869 whole entry, looked up): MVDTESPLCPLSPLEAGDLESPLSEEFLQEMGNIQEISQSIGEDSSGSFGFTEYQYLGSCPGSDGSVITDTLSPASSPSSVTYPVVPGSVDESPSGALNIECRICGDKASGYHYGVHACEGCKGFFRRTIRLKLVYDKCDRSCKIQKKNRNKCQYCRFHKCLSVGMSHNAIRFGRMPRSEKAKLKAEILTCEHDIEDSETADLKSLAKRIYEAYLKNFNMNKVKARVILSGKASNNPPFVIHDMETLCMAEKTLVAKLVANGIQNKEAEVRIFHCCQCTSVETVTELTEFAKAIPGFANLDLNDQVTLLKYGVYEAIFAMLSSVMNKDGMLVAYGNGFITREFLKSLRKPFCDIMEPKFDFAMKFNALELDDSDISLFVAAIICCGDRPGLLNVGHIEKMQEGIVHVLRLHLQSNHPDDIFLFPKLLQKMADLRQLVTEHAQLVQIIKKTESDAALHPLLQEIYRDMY
# Summary of the method: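 Cell-free TR-FRET binding assay with extracted PPARα protein, read 1 h after dosing. Primary screen in duplicate at 25 uM, with actives retested in concentration series. Loss of signal versus DMSO.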
# [4] = target: human Thyroid Receptor Alpha (TRa), THRA (gene 7067) (UniProt P10827); test: NVS_NR_hTRa_Antagonist: NovaScreen (NVS) Nuclear Receptor Binding Assay for human Thyroid Receptor Alpha Antagonism (TRa) (AID 2283362);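 also: activity is loss of signal relative to DMSO baseline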
# Chain of human Thyroid Receptor Alpha (TRa), THRA (gene 7067) (P10827 whole entry, looked up): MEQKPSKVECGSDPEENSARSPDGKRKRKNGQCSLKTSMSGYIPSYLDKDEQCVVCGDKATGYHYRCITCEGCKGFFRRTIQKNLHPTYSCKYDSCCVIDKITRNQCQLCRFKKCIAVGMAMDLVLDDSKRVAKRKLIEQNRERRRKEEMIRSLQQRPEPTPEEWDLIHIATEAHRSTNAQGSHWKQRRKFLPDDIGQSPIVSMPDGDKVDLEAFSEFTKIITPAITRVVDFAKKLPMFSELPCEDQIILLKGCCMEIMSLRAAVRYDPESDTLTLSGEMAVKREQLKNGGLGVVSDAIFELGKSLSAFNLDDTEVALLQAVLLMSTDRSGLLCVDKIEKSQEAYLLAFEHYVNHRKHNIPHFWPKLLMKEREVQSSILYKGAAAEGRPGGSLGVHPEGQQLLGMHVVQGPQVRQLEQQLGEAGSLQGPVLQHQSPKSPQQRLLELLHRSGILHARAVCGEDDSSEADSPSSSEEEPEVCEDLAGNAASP
# Summary of the method: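 Actives from a duplicate 25 uM single-point screen were retested in concentration series. The cell-free antagonist-format binding assay was read by AlphaLISA chemiluminescence at 1 h, scored as signal loss relative to DMSO.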
# [5] = target: rat Peripheral-type Benzodiazepine Receptor (PBR), Tspo (gene 24230) (UniProt P16257); test: NVS_MP_rPBR: NovaScreen (NVS) Membrane Protein Assay for rat Peripheral-type Benzodiazepine Receptor (PBR) (AID 2283335)
# Chain of rat Peripheral-type Benzodiazepine Receptor (PBR), Tspo (gene 24230) (P16257 whole entry, looked up): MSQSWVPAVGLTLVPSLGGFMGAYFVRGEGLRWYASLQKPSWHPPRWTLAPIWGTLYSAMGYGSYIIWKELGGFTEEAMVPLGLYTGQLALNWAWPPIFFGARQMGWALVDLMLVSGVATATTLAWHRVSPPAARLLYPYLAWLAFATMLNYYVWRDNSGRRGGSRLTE
# Summary of the method: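 Rat kidney membranes; radioligand binding with displacement, filter-based scintillation counting, 1 h incubation. Primary screen in duplicate at 25 uM, actives followed in concentration series; loss of binding vs DMSO.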
# [6] = target: Androgen Receptor/SRC-1 Co-activator, AR (gene 367) (UniProt P10275); test: OT_AR_ARSRC1_0480: Odyssey Thera (OT) 8-hour HEK293T Protein-Complementation Assay for Androgen Receptor/SRC-1 Co-activator (AID 2283354);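 also: hits raise the complementation signal above DMSO so AC50 marks enhancers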
# Chain of Androgen Receptor/SRC-1 Co-activator, AR (gene 367) (P10275 whole entry, looked up, the tested form may be a part): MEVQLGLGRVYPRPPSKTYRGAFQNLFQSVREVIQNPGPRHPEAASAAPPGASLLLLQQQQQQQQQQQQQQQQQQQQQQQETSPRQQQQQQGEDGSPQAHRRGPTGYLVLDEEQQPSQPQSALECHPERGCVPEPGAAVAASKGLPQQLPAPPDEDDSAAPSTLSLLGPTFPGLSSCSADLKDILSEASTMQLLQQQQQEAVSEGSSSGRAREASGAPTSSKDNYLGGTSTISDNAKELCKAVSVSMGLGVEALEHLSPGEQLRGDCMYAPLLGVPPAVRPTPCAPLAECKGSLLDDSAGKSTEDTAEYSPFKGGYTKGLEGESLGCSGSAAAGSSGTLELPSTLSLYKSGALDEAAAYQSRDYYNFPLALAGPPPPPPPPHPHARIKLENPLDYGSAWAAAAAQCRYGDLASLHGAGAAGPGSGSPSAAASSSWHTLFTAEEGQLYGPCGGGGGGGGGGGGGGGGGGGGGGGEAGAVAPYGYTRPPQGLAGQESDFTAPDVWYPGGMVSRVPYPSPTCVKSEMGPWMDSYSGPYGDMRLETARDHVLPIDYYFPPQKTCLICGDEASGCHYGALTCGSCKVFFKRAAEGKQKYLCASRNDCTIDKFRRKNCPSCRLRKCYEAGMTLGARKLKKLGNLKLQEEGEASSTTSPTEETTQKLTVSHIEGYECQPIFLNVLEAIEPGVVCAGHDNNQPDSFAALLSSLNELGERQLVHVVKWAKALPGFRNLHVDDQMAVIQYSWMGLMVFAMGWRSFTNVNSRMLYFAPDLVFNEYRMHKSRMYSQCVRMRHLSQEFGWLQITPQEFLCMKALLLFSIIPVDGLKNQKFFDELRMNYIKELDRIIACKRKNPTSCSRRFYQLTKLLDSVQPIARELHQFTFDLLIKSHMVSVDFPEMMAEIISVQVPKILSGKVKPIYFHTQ
# Summary of the method: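 HEK293T cells stably expressing AR and SRC-1 fused to Venus YFP fragments, imaged 8 h after dosing. Complementation fluorescence scored as nuclear/cytoplasmic ratio at 488 nm in at least 400 cells per image; gain fitted versus DMSO.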
# [7] = target: Androgen Receptor/SRC-1 Co-activator, AR (gene 367) (UniProt P10275); test: OT_AR_ARSRC1_0960: Odyssey Thera (OT) 16-hour HEK293T Protein-Complementation Assay for Androgen Receptor/SRC-1 Co-activator (AID 2283353);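 also: actives raise the signal above DMSO so potency reflects increased AR and SRC-1 complex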
# Summary of the method: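 HEK293T cells stably expressing AR and SRC-1 fused to Venus YFP fragments, imaged 16 h after dosing. Nuclear/cytoplasmic fluorescence ratio at 488 nm from at least 400 cells per image; gain of signal relative to DMSO.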
# [8] = target: Retinoic acid receptor alpha (Homo sapiens) (UniProt P10276); test: NVS_NR_hRAR_Antagonist: NovaScreen (NVS) Nuclear Receptor Binding Assay for human Retinoic Acid Alpha Receptor Antagonism (RAR) (AID 2283358)
# Summary of the method: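 Cell-free TR-FRET binding assay with extracted human RARalpha in antagonist mode, read 2 h after dosing. Loss of signal was fitted relative to DMSO; the primary screen used 25 uM in duplicate, with concentration series on follow-up.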
# [9] = target: Glucocorticoid receptor (Homo sapiens) (UniProt P04150); test: NVS_NR_hGR: NovaScreen (NVS) Nuclear Receptor Binding Assay for human Glucocorticoid Receptor (GR) (AID 2283363);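 also: activity is loss of specific radioligand binding signal relative to DMSO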
# Summary of the method: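 Cell-free radioligand displacement assay on extracted human GR, read 16 h after dosing by filter-based scintillation counting. Screened in duplicate at 25 uM, then concentration series for actives; loss of signal versus DMSO baseline.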
# [10] = target: Estrogen receptor (Homo sapiens) (UniProt P03372); test: OT_ER_ERaERa_1440: Odyssey Thera (OT) 24-hour HEK293T Protein-Complementation Assay for Estrogen Receptor-alpha/-alpha Homodimer (AID 2283349);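 also: hits raise fluorescence above DMSO for agonists and antagonists alike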
# Chain of Estrogen receptor (Homo sapiens) (P03372 whole entry, looked up, the tested form may be a part): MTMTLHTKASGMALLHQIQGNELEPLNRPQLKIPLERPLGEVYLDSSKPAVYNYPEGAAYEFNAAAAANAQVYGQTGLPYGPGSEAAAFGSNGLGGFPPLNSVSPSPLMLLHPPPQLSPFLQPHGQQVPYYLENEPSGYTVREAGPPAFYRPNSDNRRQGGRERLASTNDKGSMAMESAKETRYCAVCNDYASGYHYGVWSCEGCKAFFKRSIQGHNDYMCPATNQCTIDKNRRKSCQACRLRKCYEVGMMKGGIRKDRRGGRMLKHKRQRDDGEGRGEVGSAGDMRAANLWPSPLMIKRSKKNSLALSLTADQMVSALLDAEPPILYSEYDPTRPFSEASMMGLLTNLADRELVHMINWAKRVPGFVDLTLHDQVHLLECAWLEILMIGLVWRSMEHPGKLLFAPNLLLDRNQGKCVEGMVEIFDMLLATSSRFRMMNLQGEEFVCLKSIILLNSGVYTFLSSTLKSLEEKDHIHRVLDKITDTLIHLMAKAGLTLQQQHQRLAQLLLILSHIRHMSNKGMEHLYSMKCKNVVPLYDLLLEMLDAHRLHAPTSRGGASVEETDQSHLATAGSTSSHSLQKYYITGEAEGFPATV
# Summary of the method: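 HEK293T cells stably expressing the human ER alpha ligand-binding domain (aa 310-547) as a homodimer PCA were dosed for 24 hours. Fluorescence intensity was read by laser scanning cytometry, and gain of signal was fitted relative to DMSO vehicle.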
# [11] = target: Estrogen receptor (Homo sapiens) (UniProt P03372); test: OT_ER_ERaERa_0480: Odyssey Thera (OT) 8-hour HEK293T Protein-Complementation Assay for Estrogen Receptor-alpha/-alpha Homodimer (AID 2283351);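 also: rise in fluorescence from reassembled reporter fragments on ERα LBD homodimer in nucleus or whole cell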
# Summary of the method: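 The readout is complementation of fragments fused to the human ER alpha ligand-binding domain (aa 310-547), stably expressed in HEK293T cells. After 8 h of exposure, the increase in nuclear/cytoplasmic fluorescence was measured by laser scanning cytometry and fitted relative to DMSO.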
# [12] = NVS_IC_rCaBTZCHL: NovaScreen (NVS) Ion Channel Assay for Calcium Channel, Type L, Benzothiazepine Site (CaBTZCHL) (AID 2283337)
# Summary of the method: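 Radioligand displacement at the benzothiazepine site using rat cortical membranes; bound label measured by filtration and scintillation counting 1.5 h after dosing. Single-point 25 uM in duplicate, then concentration series; DMSO baseline.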
# PGR (gene 5241) = PGR (gene 5241) (UniProt P06401); test: NVS_NR_hPR: NovaScreen (NVS) Nuclear Receptor Binding Assay for human Progestron Receptor (PR) (AID 2283360);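 also: active means loss of bound radioligand signal versus DMSO baseline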
# Summary of the method: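 T47D lysate; tritiated or iodinated radioligand; scintillation count at 18 h. DMSO = negative control/baseline. Primary: 25 uM, duplicate. Secondary: concentration series for actives.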
# [13] = target: T1, Estrogen receptor (Homo sapiens) + Estrogen receptor beta (Homo sapiens) (UniProt P03372+Q92731); test: OT_ER_ERaERb_0480: Odyssey Thera (OT) 8-hour HEK293T Protein-Complementation Assay for Estrogen Receptor-alpha/-beta Heterodimer (AID 2283352)
# T1 sequence (P03372 whole entry, looked up, the tested form may be a part): as above
# T1 sequence (Q92731 whole entry, looked up, the tested form may be a part): as the sequence (Q92731 whole entry, looked up, the tested form may be a part) above
# Summary of the method: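 Fluorescence increase from reconstituted reporter fragments, quantified by laser scanning cytometer, reflects ER-alpha/ER-beta heterodimer formation in human HEK293T cells. Exposure 8 h; positive-direction fitting against DMSO vehicle.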
# [14] = target: T1, Estrogen receptor (Homo sapiens) + Estrogen receptor beta (Homo sapiens); test: OT_ER_ERaERb_1440: Odyssey Thera (OT) 24-hour HEK293T Protein-Complementation Assay for Estrogen Receptor-alpha/-beta Homodimer (AID 2283356);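 also: heteromer of ER alpha and ER beta binding domains; hits raise reporter fluorescence and both agonists and antagonists give an increase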
# Summary of the method: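 Fragment complementation between ER alpha (310-547) and ER beta (263-489) ligand-binding domains in HEK293T cells; signal read 24 h post-dosing by laser scanning cytometer. Gain of fluorescence relative to DMSO fitted.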
compound,measurement,setting,value
OC[C@H]1O[C@@H]2O[C@H]3[C@H](O)[C@@H](O)[C@@H](O[C@H]4[C@H](O)[C@@H](O)[C@@H](O[C@H]5[C@H](O)[C@@H](O)[C@@H](O[C@H]6[C@H](O)[C@@H](O)[C@@H](O[C@H]7[C@H](O)[C@@H](O)[C@@H](O[C@H]8[C@H](O)[C@@H](O)[C@@H](O[C@H]9[C@H](O)[C@@H](O)[C@@H](O[C@H]1[C@H](O)[C@H]2O)O[C@@H]9CO)O[C@@H]8CO)O[C@@H]7CO)O[C@@H]6CO)O[C@@H]5CO)O[C@@H]4CO)O[C@@H]3CO,outcome,[1],inactive
same,outcome,[2],inactive
same,outcome,[3],inactive
same,outcome,[4],inactive
COC(=O)c1ccc(C)cc1C1=NC(C)(C(C)C)C(=O)N1 (stereo unspecified) (tested in a mixture with another compound),outcome,[1],inactive
same,outcome,[2],inactive
CCCCCC(=O)CC,outcome,[1],inactive
same,outcome,[3],inactive
CN(C)C(=O)Nc1ccc(Oc2ccc(Cl)cc2)cc1,AC50,[5],5.74 µM (active)
CCCCCCCCN1CCCC1=O,outcome,[1],inactive
same,outcome,[2],inactive
CC(C=O)Cc1ccc(C(C)(C)C)cc1 (stereo unspecified),outcome,[1],inactive
same,outcome,[6],inactive
same,outcome,[2],inactive
CCOC(=O)[C@@H](C)Oc1ccc(Oc2nc3ccc(Cl)cc3o2)cc1,outcome,[1],inactive
same,outcome,[7],inactive
same,outcome,[6],inactive
same,outcome,[2],inactive
C=Cc1ccc(C)cc1,outcome,[1],inactive
same,outcome,[2],inactive
CSCCC=O,outcome,[1],inactive
same,outcome,[2],inactive
O=[N+]([O-])c1ccc(O)cc1C(F)(F)F,outcome,[1],inactive
same,AC50,[2],64.6 µM (active)
same,outcome,[3],inactive
CCCCCCCCCCCCCCN(CCO)CCO,outcome,[1],inactive
same,outcome,[2],inactive
same,outcome,[8],inactive
same,AC50,[9],8.13 µM (active)
CCCCN(CCCC)C(=O)N(CCCC)CCCC,AC50,[5],10.4 µM (active)
CCOC(=O)C1OC1c1ccccc1 (stereo unspecified),outcome,[1],inactive
CN1CCOCC1,outcome,[1],inactive
same,outcome,[2],inactive
CN(C)c1cccc(O)c1,outcome,[1],inactive
same,outcome,[2],inactive
CN(C)C(=S)SC(=S)N(C)C,outcome,[5],inactive
OCCc1ccccc1,outcome,[1],inactive
OCC(O)c1ccccc1 (stereo unspecified),outcome,[10],inactive
same,outcome,[11],inactive
CN(c1nccc(=O)[nH]1)C1CCN(c2nc3ccccc3n2Cc2ccc(F)cc2)CC1,outcome,[12],inactive
same,outcome,PGR (gene 5241),inactive
C[C@H]1O[C@@H](O[C@H]2[C@@H](O)C[C@H](O[C@H]3[C@@H](O)C[C@H](O[C@H]4CC[C@@]5(C)[C@H](CC[C@@H]6[C@@H]5C[C@@H](O)[C@]5(C)[C@@H](C7=CC(=O)OC7)CC[C@]65O)C4)O[C@@H]3C)O[C@@H]2C)C[C@H](O)[C@@H]1O,AC50,[7],0.118 µM (active)
same,outcome,[6],inactive
same,outcome,[2],inactive
CC(C)(C)CC(C)(C)c1ccc(OCCOCC[N+](C)(C)Cc2ccccc2)cc1,AC50,[12],2.81 µM (active)
O=C(Nc1ccc2c(O)c(N=Nc3ccc(N=Nc4ccc(S(=O)(=O)O)cc4)cc3)c(S(=O)(=O)O)cc2c1)c1ccccc1,outcome,[10],inactive
same,outcome,[11],inactive
same,outcome,[13],inactive
same,outcome,[14],inactive
same,outcome,[2],inactive
same,AC50,[4],9.08 µM (active)
